Bioassay records: PubChem BioAssay, several laboratories
Hits are enriched below; roughly 32% of the tested compounds scored in any of these assays.
PostGolgi yeast = growth inhibition of a yeast mutant, post-Golgi transport screen. post-Golgi transport phenotypic cell assay. inhibition, % at 10 µM. 98,000 compounds, 0.9% hits. AID 739;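 further: yeast cells grown in 1536-well plates; yeast grown about 18 h at 30C before absorbance read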
PostGolgi ctrl = yeast control strain growth, post-Golgi counter-screen; efflux-deficient yeast background strain, growth absorbance A615, 16 h; inhibition, % at 10 µM; 98,000 compounds, 5% hits; AID 738
CYP2C9 act = CYP2C9 (human) activation; P11712; recombinant CYP2C9, luciferin-H conversion, luminescence; stronger effect = higher value; factor 1 = untreated enzyme, 0 = blocked; activation factor at 5 µM; 96,000 compounds, 1.4% hits; AID 1024;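 active means activation factor of 2 or more for CYP2C9 at a 5 µM dose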
Target sequence (P11712 whole entry, looked up): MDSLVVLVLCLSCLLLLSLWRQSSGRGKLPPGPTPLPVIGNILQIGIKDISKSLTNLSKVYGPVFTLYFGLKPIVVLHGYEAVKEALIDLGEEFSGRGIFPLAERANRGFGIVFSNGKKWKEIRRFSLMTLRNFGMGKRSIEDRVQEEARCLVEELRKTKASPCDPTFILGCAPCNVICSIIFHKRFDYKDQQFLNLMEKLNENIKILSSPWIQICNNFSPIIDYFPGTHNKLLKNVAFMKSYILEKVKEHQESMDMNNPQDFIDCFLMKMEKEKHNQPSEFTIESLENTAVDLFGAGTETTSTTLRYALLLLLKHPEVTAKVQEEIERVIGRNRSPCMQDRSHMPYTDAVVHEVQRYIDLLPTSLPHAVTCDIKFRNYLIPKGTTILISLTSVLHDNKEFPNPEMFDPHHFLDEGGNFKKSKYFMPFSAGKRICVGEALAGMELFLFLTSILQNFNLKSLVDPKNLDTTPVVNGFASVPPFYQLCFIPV
CYP2C19 act = cytochrome P450 2C19 (human) activation; P33261; recombinant CYP2C19, luciferin-H EGE luminescence; stronger effect = higher value; 0 = fully inhibited enzyme, 1 = untreated enzyme; activation factor at 5 µM; 96,000 tested, under 10 active; AID 1025;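 active means activation factor of at least 2 at 5 µM in the primary screen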
CYP2C9 inh = inhibitors of human CYP2C9; CYP2C9 Supersomes, luciferin-H conversion, luminescence; P11712; AID 777; 96,000 compounds, 20% hits; inhibition, % at 5 µM;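 active means blocking of liver enzyme CYP2C9 beyond about 50% at 5 µM, limit read from the data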
CYP2C19 inhib = inhibitors of human CYP2C19; inhibition, % at 5 µM; P33261; CYP2C19 Supersomes, luciferin-H EGE luminescence, 30 min; 96,000 compounds, 21% hits; AID 778;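 active means CYP2C19 inhibition above a set limit at 5 µM in the primary screen, cut at about 50% in these data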
Hits are given with their value. Unless noted, no stated cut-off is given here; in the data, active means inhibition above about 30%; inactive means the rest.

How did Cc1cc(C(=O)Cn2nnc3ccccc3c2=O)c(C)n1-c1c(C)n(C)n(-c2ccccc2)c1=O do in these assays?
PostGolgi yeast: inactive; PostGolgi ctrl: inactive; CYP2C9 act: inactive; CYP2C19 act: inactive; CYP2C9 inh: inactive; CYP2C19 inhib: inactive

Results for CCOC(=O)c1sc(Nc2cccc(C)c2C)nc1C ?
PostGolgi yeast: inactive; PostGolgi ctrl: inactive; CYP2C9 act: inactive; CYP2C19 act: inactive; CYP2C9 inh: 70; CYP2C19 inhib: inactive

How did CCn1cc(C(=O)NC2CCCCC2C)c(=O)c2ccc(C)nc21 (centres undefined) do in these assays?
PostGolgi yeast: inactive; PostGolgi ctrl: inactive; CYP2C9 act: inactive; CYP2C19 act: inactive; CYP2C9 inh: inactive; CYP2C19 inhib: inactive

What do the screens show for `COc1ccc(C)cc1NC(=O)C1CCN(S(=O)(=O)c2cccc3cccnc23)CC1`?
PostGolgi yeast: inactive; PostGolgi ctrl: inactive; CYP2C9 act: 2.7; CYP2C19 act: inactive; CYP2C9 inh: inactive; CYP2C19 inhib: inactive

Results for Cc1ccc(-n2nc(C)c(C3C(C#N)=C(N)OC4=C3C(=O)CC(C)(C)C4)c2Cl)cc1 (centres undefined) ?
CYP2C9 act: inactive; CYP2C19 act: inactive; CYP2C9 inh: inactive; CYP2C19 inhib: inactive

How did O=C(Nc1cc(C(F)(F)F)ccc1N1CCOCC1)c1ccc(Cl)nc1 do in these assays?
PostGolgi yeast: inactive; PostGolgi ctrl: inactive; CYP2C9 act: inactive; CYP2C19 act: inactive; CYP2C9 inh: inactive; CYP2C19 inhib: 76

Results for Cc1cc(NC(=O)CCCC(=O)Nc2ccc(F)cc2)no1 ?
PostGolgi yeast: inactive; PostGolgi ctrl: inactive; CYP2C9 act: inactive; CYP2C19 act: inactive; CYP2C9 inh: inactive; CYP2C19 inhib: inactive

Results for CC(C)CCn1c(Oc2ccccc2Cl)nc2c1c(=O)n(C)c(=O)n2C ?
PostGolgi yeast: inactive; PostGolgi ctrl: 32; CYP2C9 act: inactive; CYP2C19 act: inactive; CYP2C9 inh: 85; CYP2C19 inhib: inactive

How did Cc1ccc(S(=O)(=O)/C(C#N)=C/c2c(N3CCOCC3)nc3ccccn3c2=O)cc1 do in these assays?
PostGolgi yeast: inactive; PostGolgi ctrl: inactive; CYP2C9 act: inactive; CYP2C19 act: inactive; CYP2C9 inh: inactive; CYP2C19 inhib: inactive

What do the screens show for `O=C(C1Cc2ccccc2CN1S(=O)(=O)c1ccc(F)cc1)N1CCCCCC1` (centres undefined)?
PostGolgi yeast: inactive; PostGolgi ctrl: inactive; CYP2C9 act: inactive; CYP2C19 act: inactive; CYP2C9 inh: inactive; CYP2C19 inhib: inactive

Results for O=C(NCCc1ccccc1)c1cnn2c(C(F)F)cc(C3CC3)nc12 ?
PostGolgi yeast: inactive; PostGolgi ctrl: 39; CYP2C9 act: inactive; CYP2C19 act: inactive; CYP2C9 inh: inactive; CYP2C19 inhib: 87

Results for CCC(=O)Nc1ccc(S(=O)(=O)c2ccc(NC(=O)CC)cc2)cc1 ?
PostGolgi yeast: inactive; PostGolgi ctrl: inactive; CYP2C9 act: inactive; CYP2C19 act: inactive; CYP2C9 inh: 70; CYP2C19 inhib: inactive

Results for Cc1cc(C)n(-c2ccc(C(=O)OCC(=O)Nc3ccc(S(=O)(=O)N4CCCCC4)cc3)cc2)n1 ?
PostGolgi yeast: inactive; PostGolgi ctrl: inactive; CYP2C9 act: inactive; CYP2C19 act: inactive; CYP2C9 inh: 82; CYP2C19 inhib: 68

Results for Cn1c(=O)c2c(nc(NCc3ccc4c(c3)OCO4)n2C)n(C)c1=O ?
PostGolgi yeast: inactive; PostGolgi ctrl: inactive; CYP2C9 act: inactive; CYP2C19 act: inactive; CYP2C9 inh: inactive; CYP2C19 inhib: inactive

Results for CCOc1ccc(OCC)c(NS(=O)(=O)c2ccc3c(c2)CCN3C(=O)C2CCC2)c1 ?
PostGolgi yeast: inactive; PostGolgi ctrl: inactive; CYP2C9 act: inactive; CYP2C19 act: inactive; CYP2C9 inh: 79; CYP2C19 inhib: inactive

What do the screens show for `Cc1nn(C(=O)c2ccco2)c(C)c1CN1C(=O)c2ccccc2C1=O`?
PostGolgi yeast: inactive; PostGolgi ctrl: inactive; CYP2C9 act: inactive; CYP2C19 act: inactive; CYP2C9 inh: 96; CYP2C19 inhib: inactive

How did CC(OC(=O)c1cc[n+]([O-])cc1)C(=O)Nc1ccc(Cl)cn1 (centres undefined) do in these assays?
PostGolgi yeast: inactive; PostGolgi ctrl: inactive; CYP2C9 act: inactive; CYP2C19 act: inactive; CYP2C9 inh: inactive; CYP2C19 inhib: inactive

How did COCc1nnc(NC(=O)CSCc2ccccc2)s1 do in these assays?
PostGolgi yeast: inactive; PostGolgi ctrl: inactive; CYP2C9 act: inactive; CYP2C19 act: inactive; CYP2C9 inh: inactive; CYP2C19 inhib: inactive

What do the screens show for `COCC(C)NS(=O)(=O)c1ccc(C)cc1` (centres undefined)?
PostGolgi yeast: inactive; PostGolgi ctrl: inactive; CYP2C9 act: inactive; CYP2C19 act: inactive; CYP2C9 inh: inactive; CYP2C19 inhib: inactive

How did CN1C(=O)/C(=C2\SC(=S)N(CC3CCCO3)C2=O)c2ccccc21 (centres undefined) do in these assays?
PostGolgi yeast: inactive; PostGolgi ctrl: inactive; CYP2C9 act: inactive; CYP2C19 act: inactive; CYP2C9 inh: inactive; CYP2C19 inhib: inactive

What do the screens show for `CCN(CC)CC(C)OC(=O)c1cc(OC)c(OC)c(OC)c1` (centres undefined)?
PostGolgi yeast: inactive; PostGolgi ctrl: inactive; CYP2C9 act: inactive; CYP2C19 act: inactive; CYP2C9 inh: inactive; CYP2C19 inhib: inactive

How did C=CCn1c(SCC(=O)Nc2nccs2)nnc1-c1cc2cccc(OC)c2o1 do in these assays?
PostGolgi yeast: inactive; PostGolgi ctrl: inactive; CYP2C9 act: inactive; CYP2C19 act: inactive; CYP2C9 inh: inactive; CYP2C19 inhib: inactive

Results for CC1CCN(S(=O)(=O)Cc2ccccc2Cl)CC1 ?
PostGolgi yeast: inactive; PostGolgi ctrl: inactive; CYP2C9 act: 3.4; CYP2C19 act: inactive; CYP2C9 inh: inactive; CYP2C19 inhib: 96

How did O=C1N=C(N2CCOCC2)S/C1=C/c1cccs1 do in these assays?
PostGolgi yeast: inactive; PostGolgi ctrl: inactive; CYP2C9 act: inactive; CYP2C19 act: inactive; CYP2C9 inh: inactive; CYP2C19 inhib: inactive

Results for CN(Cc1cccc(F)c1)C(=O)c1ccc(S(=O)(=O)C(F)F)cc1 ?
PostGolgi yeast: inactive; PostGolgi ctrl: inactive; CYP2C9 act: inactive; CYP2C19 act: inactive; CYP2C9 inh: inactive; CYP2C19 inhib: 59

Results for CC12C(=O)N(Cc3ccco3)C(=O)C1C1c3ccccc3C2c2ccccc21 (centres undefined) ?
PostGolgi yeast: inactive; PostGolgi ctrl: inactive; CYP2C9 act: inactive; CYP2C19 act: inactive; CYP2C9 inh: inactive; CYP2C19 inhib: 57

Results for CCOC(=O)C1=C(N)OC2=C(C(=O)CCC2)C1c1ccc(C)s1 (centres undefined) ?
PostGolgi yeast: inactive; PostGolgi ctrl: inactive; CYP2C9 act: inactive; CYP2C19 act: inactive; CYP2C9 inh: inactive; CYP2C19 inhib: 53

What do the screens show for `CCOCCCNC(=O)c1ccc(CS(=O)(=O)Cc2ccccc2F)o1`?
PostGolgi yeast: inactive; PostGolgi ctrl: inactive; CYP2C9 act: inactive; CYP2C19 act: inactive; CYP2C9 inh: inactive; CYP2C19 inhib: inactive

Results for CC(=O)Nc1ccc(S(=O)(=O)Nc2nc3ccccc3nc2N2CCCCCC2)cc1 ?
PostGolgi yeast: inactive; PostGolgi ctrl: inactive; CYP2C9 act: inactive; CYP2C19 act: inactive; CYP2C9 inh: 70.0; CYP2C19 inhib: inactive

What do the screens show for `CC(=O)c1c(COC(=O)c2ccncc2)nc2ccccc2[n+]1[O-]`?
PostGolgi yeast: inactive; PostGolgi ctrl: inactive; CYP2C9 act: inactive; CYP2C19 act: inactive; CYP2C9 inh: inactive; CYP2C19 inhib: 92
